Screening data deposited in PubChem by National Center for Advancing Translational Sciences (NCATS).
GLP1R ag: qHTS of GLP-1 Receptor Agonists; Glucagon-like peptide 1 receptor (Homo sapiens), P43220; HEK293 GLP-1R CRE-luciferase, luminescence, 4-6 h; cells express a hypersensitive GLP-1R form; Potency, µM (doses to about 45.6 µM), without a hit: at the top dose activation, hits mostly activators; actives 0.007% (n = 380,000); AID 624172, 2012; note: % of control where 0% means no effect
RGS4 inh: Inhibitors of Regulator of G Protein Signaling (RGS) 4: qHTS | Regulator of G-protein signaling 4 (Homo sapiens), P49798 | Transcreener GDP fluorescence polarization, RGS4-accelerated GTP hydrolysis | Potency, µM (series often up to 114 µM), without a hit: at the highest dose activity change, negative = inhibition, actives largely listed as inhibitors | actives 0.039% (n = 390,000); note: % is set by controls: 0 for no effect and ±100 for the full control effect; nearly all actives have a fitted effect of over 75% in size
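MLSMR compounds (23 nl, pin-transferred) preincubated 10 min at room temperature with a 500nM (2x) first reagent, then RGS4 at 900nM (2x) plus Transcreener GDP mix added; fluorescence polarization (620/688 nm) read before and after 90 min at 30 °C.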
GLP1R inv ag: qHTS of GLP-1 Receptor Inverse Agonists (Inhibition Mode); Glucagon-like peptide 1 receptor (Homo sapiens), P43220; HEK293 GLP-1R CRE-luciferase, luminescence, 24 h; GLP-1R form is constitutively active; Potency, µM (top dose mostly 38.3 µM), inactives show at the top dose activity change, negative = inhibition, usual class: inhibitors; actives 1.6% (n = 410,000); AID 624417, 2012; note: % is set by controls: 0 for no effect and ±100 for the full control effect; nearly all actives have a fitted effect of over 55% in size
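Inverse agonism was detected as reduced cAMP-driven luciferase luminescence after 24 h compound treatment. The cells were HEK293 clones expressing constitutively active human GLP-1R with the reporter. Reporter-only and GPR119 cell lines served as counterscreen controls.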
PTHR1 ag: qHTS for PTHR1 Agonists: Primary Screen. Potency, µM (doses to about 115 µM), for the others: top-dose activation, actives largely listed as activators. actives 0.075% (n = 410,000). HEK293 GP2 PTHR1 cells, GloSensor cAMP luminescence, 1 h. AID 743266, 2014; note: nearly all actives have a fitted effect of over 55% in size
Target sequence (Q03431 whole entry, looked up): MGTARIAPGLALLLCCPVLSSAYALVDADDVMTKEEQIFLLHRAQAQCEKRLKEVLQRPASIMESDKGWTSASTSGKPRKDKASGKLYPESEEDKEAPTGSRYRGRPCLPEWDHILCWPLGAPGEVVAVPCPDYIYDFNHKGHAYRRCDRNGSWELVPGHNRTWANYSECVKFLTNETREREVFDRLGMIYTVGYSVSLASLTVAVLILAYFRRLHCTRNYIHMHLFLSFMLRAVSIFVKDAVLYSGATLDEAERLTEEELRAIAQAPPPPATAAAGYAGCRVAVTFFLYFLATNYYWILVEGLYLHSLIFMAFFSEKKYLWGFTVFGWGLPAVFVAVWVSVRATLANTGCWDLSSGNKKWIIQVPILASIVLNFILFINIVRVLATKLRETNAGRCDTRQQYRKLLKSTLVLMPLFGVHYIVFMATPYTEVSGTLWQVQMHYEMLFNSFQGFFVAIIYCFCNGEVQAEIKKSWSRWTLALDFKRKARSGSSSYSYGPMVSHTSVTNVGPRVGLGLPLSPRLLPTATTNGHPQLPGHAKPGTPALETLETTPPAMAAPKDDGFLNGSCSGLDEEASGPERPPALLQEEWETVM
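HEK-293-derived GP2 cells expressing PTHR1 and a GloSensor cAMP reporter, 3,000/well, plated overnight, given luciferin plus IBMX (each 0.5 mM as added) for 1 h at 37 °C, then compound for 1 h at 37 °C. Luminescence was read after 15 min at room temperature.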
GLP1R cytotox: qHTS of GLP-1 Receptor Inverse Agonists: Cytotox Screen. actives 0.13% (n = 410,000). Potency, µM (series often up to 38.3 µM), without a hit: at the top dose activity change, negative = inhibition, actives largely listed as inhibitors. HEK293 cAMP-luciferase reporter cells, luminescence, 24 h;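 note: loss of luciferase light is scored as toxicity; % is set by controls: 0 for no effect and ±100 for the full control effect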
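Luminescence readout: signal drop marks cytotoxicity. Plated cells grew 12 h at 37 °C, 5% CO2, received 23 nL compound for 24 h, then got luciferase reagent, read after 12 min at RT.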
Numbers without * were called inactive; i = inactive; ? = inconclusive; . = no result given; [ ] = dose if it differs, or a comment. A selection: hits, their analogues and other compounds. The true share with any hit is near 1.7%. Calls come from the whole dose curve; as a rule, active = well fitted curve in the direction sought with a large enough effect; inconclusive = small, poorly fitted or top-dose-only effect, or another doubt; inactive = no such curve, though single readings can be large; an effect the other way counts as inactive or inconclusive. Potency is the fitted concentration of half-maximal effect.

SMILES	GLP1R ag	RGS4 inh	GLP1R inv ag	PTHR1 ag	GLP1R cytotox
O=C(NC1CCCCC1)C1c2ccccc2OCC(=O)N1Cc1ccccn1 (stereo not given)	-1%	.	18%	-1%	-1%
CCN(CC)C(=O)c1sc2c(c1C)c(=O)n(Cc1ccccc1)c(=O)n2Cc1ccc(Cl)cc1	.	7%	?	4%	-8%
CN(Cc1cnn(C)c1)C(=O)C1CCC(=O)N(Cc2ccc(Cl)cc2)C1 (stereo not given)	-13%	4%	8%	i	3%
O=C(Nc1cc(C(F)(F)F)ccc1Cl)C(Sc1ccccn1)c1ccccc1 (stereo not given)	-6%	6%	8.9µM*	-11%	11%
O=S(=O)(NCC(c1ccc2c(c1)OCO2)N1CCOCC1)c1ccc(Br)cc1 (stereo not given)	9%	-6%	?	18%	-3%
O=C(Nc1ccc(Cl)cc1)Nc1cccc(C(=O)O)c1	-8%	-2%	1µM*	-16%	1%
CCN1C=C(Cc2ccc(OC)cc2)C2=C(C1)C(c1ccc(OC)cc1)C(C#N)=C(N)O2 (stereo not given)	3%	-50%	6.3µM*	i	-2%
CCCC1(C)C(C#N)C(=O)NC(=O)C1C#N (stereo not given)	1%	-13%	4%	i	-1%
O=C(COc1ccc(Br)cc1)NCCN1CCCC1	-1%	46%	-30%	9%	6%
Cc1ccc(C(=O)NC2CC(C)(C)NC(C)(C)C2)cc1S(=O)(=O)N1CCOCC1	-6%	13%	-11%	i	14%
COc1ccccc1C(=O)N=C1SC2CS(=O)(=O)CC2N1c1ccccc1 (stereo not given)	5%	-16%	15%	i	-2%
COc1ccc(/C=N/Nc2ncnc3sc(C)c(C)c23)cc1	30%	17%	8.9µM*	i	?
CC(C)(C)C1(O)CC(C(F)(F)F)=NN1C(=O)Cc1ccc([N+](=O)[O-])cc1 (stereo not given)	18%	-10%	10µM*	-1%	20%
CC1=Nc2cc(C(=O)NC3CCCC3)ccc2Sc2ccc(Cl)cc21	.	-11%	1.6µM*	-65%	?
Cc1c(N2C(=O)/C(=C/c3ccc(N(C)C)cc3)N(C)C2=S)c(=O)n(-c2ccccc2)n1C	9%	3%	?	i	5.6µM*
CCCCNC(=S)Nc1ccc2nc(N3CCN(CC)CC3)cc(C)c2c1	29%	1%	?	i	?
Cc1ccc([C@@H]2CC=C(C(=O)O)[C@H](c3ccc(Br)cc3)N2S(=O)(=O)c2ccccc2C)cc1	-1%	-13%	11µM*	-35%	-11%
Cc1ccccc1C(=O)N1CC/C(=N/OS(=O)(=O)O)c2ccc(Cl)cc21	3%	.	.	.	.
Cc1ccc(NC(=O)CN2C(=O)C(c3ccc(C)cc3)=NC23CCCCCC3)cc1	.	1%	10µM*	15%	-19%
Cc1ccc(C)c(NC(=O)CN(C)C(=O)c2ccc(S(=O)(=O)N3CCCCCC3)cc2)c1	3%	-2%	1%	-43%	-2%
CN(Cc1cccnc1)C(=O)c1cc(S(=O)(=O)Nc2ccccc2F)ccc1Cl	1%	-33%	14%	-47%	1%
Cc1ccc(Cl)cc1-n1ncc2c(NCCCc3ccccc3)ncnc21	.	20%	11µM*	-39%	-1%
NC1(C(=O)O)CCc2cc(P(=O)(O)O)ccc21 (stereo not given)	.	38µM*	.	.	.
Cc1ccc(C)c(NC(=O)CSc2ncc3c(n2)-c2ccc(Cl)cc2N(C)S3(=O)=O)c1	.	-3%	2%	-4%	-1%
COc1ccc(C(C(=O)NC(C)(C)C)n2c(=O)c(-c3cc4ccccc4[nH]3)nc3ccccc32)cc1 (stereo not given)	.	.	10µM*	-11%	i
COc1cc(OC)cc(-c2nc3nc(C)c(CCC(=O)Nc4ccc(C)cc4C)c(C)n3n2)c1	0%	-5%	8%	-17%	15%
Cn1c(=O)n(C)c2cc(NC(=O)c3ccccc3NS(C)(=O)=O)ccc21	11%	9%	29%	i	-25%
CC1=C(C(=O)NC(C)CCc2ccccc2)C2(CCC(C)CC2)OC1=O (stereo not given)	13%	-11%	8.9µM*	-16%	8%
CCC1=Nc2cc(C(=O)NCc3ccc(C)cc3)ccc2Sc2ccc(C)cc21	.	-11%	7.1µM*	i	-20%
